Rows were chosen to be rich in hits. Some 1.3% of all compounds tested hit in one or more screens of this group.
NCOA2 inhibitor: human SRC2 (NCOA2) inhibition; Q15596; HEK293 GAL4-SRC2 luciferase reporter, luminescence; inhibition, % at 9 µM; 370,000 tested, 0.17% active; AID 651957;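 active = inhibition above the mean inhibition of all tested compounds plus 3 SD, set per campaign, cut at about 52% in these data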;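 note: 0% = DMSO treated cells and 100% = cells given Gossypol at 36 µM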
NR5A2 inv ag: suppresses constitutive activity of human LRH-1 | O00482 | HEK293T StAR-luciferase reporter, LRH-1 transfected, 24 h | inhibition, % at 3.6 µM | 360,000 tested, 0.13% active | AID 602396;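 active = inhibition above the mean inhibition of all tested compounds plus 3 SD, cut at about 73% in these data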;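 note: 0% = DMSO wells and 100% = reporter-only cells lacking LRH-1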
COUP-TFII inh: inhibitors of human COUP-TFII (NR2F2); inhibition, % at 8.6 µM; HEK293T NGFI-A luciferase reporter, luminescence; 370,000 tested, 0.7% active;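 active = inhibition above a per-plate cutoff, mean inhibition of test wells between control levels plus 3 SD, cut at about 38% in these data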;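 note: cells cotransfected with COUP-TFII expression vector driving the NGFI-A reporter; 0% = median of COUP-TF2 test wells and 100% = reporter-only cells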
SRC1 inh: inhibits human SRC1 coactivator; Q15788; HEK293 GAL4-SRC1 luciferase reporter, luminescence; inhibition, % at 3.6 µM; 360,000 tested, 0.12% active;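 active = inhibition above the campaign mean plus 3 SD, with each screening campaign given its own cutoff, cut at about 60% in these data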;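 note: 0% = DMSO treated cells and 100% = gossypol at 36 µM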
NCOA3 inh: inhibitors of human steroid receptor coactivator 3 (SRC3); AID 588352; inhibition, % at 3.6 µM; HEK293 GAL4-SRC3 luciferase reporter, luminescence; 360,000 tested, 0.17% active;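 active = inhibition above a per-campaign cutoff, the mean of all compounds plus 3 SD, cut at about 60% in these data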;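 note: 0% = DMSO-treated cells and 100% = gossypol-treated cells at 36 µM; higher means less SRC3-driven luciferase light from the GAL4 reporter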
Gli-Sufu antag: Gli-Sufu pathway antagonism. AID 588413. Sufu-KO-LIGHT fibroblasts, Gli luciferase reporter luminescence. inhibition, % at 5 µM. 340,000 tested, 0.74% active;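 active = inhibition above about 55%, limit read from the data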;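 note: 0% = DMSO-treated cells and 100% = wells with medium but no cells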
Gli-Sufu confirm: confirmation of Gli-SUFU pathway antagonists; shares compounds with Gli-Sufu antag; Sufu-KO-LIGHT cells, Gli luciferase reporter, luminescence; inhibition, % at 5 µM; 2,500 tested, 40% active; AID 602428;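 active = mean inhibition at 5 µM reaching about 45%, limit read from the data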;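 note: plate controls were DMSO-treated cells for no effect and wells lacking cells for full effect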
Gli cytotox: cytotoxicity counter-screen for Gli-SUFU antagonists; Sufu-KO-LIGHT cells cytotoxicity, ATP luminescence; shares compounds with Gli-Sufu antag; 2,500 tested, 32% active; cytotoxicity, % at 5 µM;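 active = mean cytotoxicity at 5 µM above about 25%, limit read from the data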;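 note: cells exposed to compound overnight for roughly 16 to 18 hours; plate controls were DMSO wells with cells for no effect and medium without cells for full effect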
Wnt3a counter: counter-screen for Gli-SUFU antagonists: Wnt3a reporter inhibition | shares compounds with Gli-Sufu antag | Wnt-LIGHT cells, Wnt3a-driven luciferase reporter, luminescence | inhibition, % at 6.25 µM | 2,500 tested, 20% active;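 active = mean inhibition above about 25%, limit read from the data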
An asterisk follows results filed as active; . = no result shown.

SMILES	NCOA2 inhibitor	NR5A2 inv ag	COUP-TFII inh	SRC1 inh	NCOA3 inh	Gli-Sufu antag	Gli-Sufu confirm	Gli cytotox	Wnt3a counter
CCOc1ccc(C2=Nn3cnnc3SC2)cc1	-9.5	-3.5	8.8	-8.1	10.3	99.1*	14.2	20.1	27.3*
COC(=O)c1ccc(=O)n(-c2ccc(OC)cc2)c1	-21.0	-1.4	-8.8	-15.2	5.0	76.3*	20.4	1.8	-1.1
Cn1c(=O)cc(OCCCC(=O)Nc2cc(Br)ccn2)c2ccccc21	.	.	34.2	.	.	.	.	.	.
Cc1cc(/C=C2/SC(=S)N(c3ccc([N+](=O)[O-])cc3)C2=O)c(C)n1-c1cccnc1	20.0	0.8	11.0	13.6	21.7	80.8*	82.3*	20.2	-8.4
Cc1ccc(C2CC(c3cccs3)=NN2C(=O)CSc2nc(=O)n3cc(C)ccc3n2)cc1 (centres undefined)	2.7	8.1	14.2	-3.0	9.7	2.3	.	.	.
O=C1CCC(C(=O)OCC(=O)c2ccccc2)N1 (centres undefined)	4.5	-2.1	-4.7	10.8	6.3	-5.4	.	.	.
COc1cccc(CN(C)C(=O)c2cccc(NC(=O)CC3SC(N4CCCCC4)=NC3=O)c2)c1OC (centres undefined)	27.4	-13.5	-8.3	11.8	4.9	-4.3	.	.	.
Cc1c(CCC(=O)NCCCCCC(=O)O)c(=O)oc2c(C)c3oc4c(c3cc12)CCCC4	10.0	1.5	-1.7	-21.2	5.5	3.5	.	.	.
CCN1c2ccccc2N(C)C1(C)c1ccccc1 (centres undefined)	.	13.7	.	20.6	19.4	37.6	.	.	.
CCOc1ccc2nc(N3CCCC(C(=O)NCCCN4CCCCC4)C3)sc2c1 (centres undefined)	-25.0	-46.9	-20.9	-37.7	-43.4	65.5*	20.1	11.3	-212.5
C/C(=N\NC(=O)C(c1ccccc1)c1ccccc1)c1ccccn1	-100.5	2.0	11.7	16.1	28.3	88.7*	55.9*	30.6*	37.1*
CCC(C)[C@H](NC(=O)N1CC(=O)Nc2ccccc21)C(=O)Nc1nccs1 (some centres undefined)	13.2	3.3	-7.9	-1.6	12.8	59.9*	12.6	25.9*	-8.9
COc1ccc(N(CC(=O)Nc2nccs2)S(=O)(=O)c2c(C)nn(C)c2C)cc1	2.4	19.6	3.6	8.2	8.6	57.6*	32.2	3.6	3.2
O=C(CSc1nc2ccccc2nc1N1CCCCC1)N1CCN(S(=O)(=O)c2cc(Cl)ccc2Cl)CC1	-24.3	.	4.9	.	.	.	.	.	.
O=C(CCCCCCC(=O)Nc1ccccc1)NO	-342.8	-50.4	-90.4	-493.3	-283.5	83.9*	88.5*	17.9	-234.0
Cn1c(SCC(=O)Nc2ccccc2-c2ccccc2)nnc1-c1cnccn1	1.4	.	5.4	.	.	.	.	.	.
COc1ccc(CN2C3=N[C@H](c4ccccc4)CC(=O)N3/C(=C\c3ccccc3)C2c2ccco2)c(OC)c1 (some centres undefined)	14.7	.	0.2	.	.	.	.	.	.
CC(C)c1nc(N(C)S(C)(=O)=O)nc(-c2ccc(F)cc2)c1/C=C/[C@H](O)C[C@@H](O)CC(=O)O	-13.2	.	-7.0	.	.	.	.	.	.
Cc1ccc(NC(=O)CCCOc2ccccc2)cc1S(=O)(=O)N1CCOCC1	-13.2	1.4	-5.7	-1.7	-5.6	-0.4	.	.	.
COc1cc2nc(=S)n3[nH]c(CCn4nc(C)cc4C)nc3c2cc1OC	-20.5	1.4	19.7	1.3	-17.5	68.2*	39.9	13.4	4.8
COc1ccc2[nH]c3c(c2c1)CCN[C@]31C(=O)N(C)c2ccc(Br)cc21	10.0	.	-27.4	.	.	.	.	.	.
O=C(CN1CCc2onc(-c3ccc(-n4cc(COc5ccc([N+](=O)[O-])cc5)nn4)cc3)c2C1=O)N1CCOCC1	-2.8	.	-10.3	.	.	.	.	.	.
COc1ccc(CNC(=O)C2CCN(S(=O)(=O)N3CCC4(CC3)OCCO4)CC2)c(OC)c1	7.0	2.7	12.6	-6.0	10.9	98.8*	2.6	-12.2	-22.9
CN1CCCN(C(=O)C2CCC(C(=O)N3CCCN(C)CC3)CC2)CC1 (centres undefined)	30.7	10.4	3.4	8.2	15.1	50.2	8.1	-11.2	13.0
COC(=O)[C@]12C[C@H](CC(=O)NCCCCc3ccccc3)C(=O)N(CCc3ccc(OC)c(OC)c3)C1=C[C@H](COCc1ccccc1)O[C@@H]2C	1.2	.	0.9	.	.	.	.	.	.
SMILES	NCOA2 inhibitor	NR5A2 inv ag	COUP-TFII inh	SRC1 inh	NCOA3 inh	Gli-Sufu antag	Gli-Sufu confirm	Gli cytotox	Wnt3a counter
O=C1/C(=C/c2ccccc2)SC(=S)N1CCCC(=O)N1CCCCC1CCO (centres undefined)	11.0	7.3	-12.6	3.7	10.0	59.4*	24.6	1.9	-4.4
O=C(CCn1nnc2ccccc21)N1CCN(c2ccccc2F)CC1	-51.5	.	-44.9	.	.	.	.	.	.
COc1ccc(C2CC(C(F)(F)F)n3nc(C(=O)NCc4c(C)nn(C)c4C)c(Cl)c3N2)cc1 (centres undefined)	22.5	20.6	27.6	20.1	16.9	61.5*	50.4*	42.0*	-1.3
Cc1ccc(NC(=O)OC2CC3CC2[C@H]2CCCCN2C3)cc1C (some centres undefined)	0.2	.	-11.0	.	.	.	.	.	.
Cc1ccccc1Cn1cnc2c(cnn2C(C)(C)C)c1=O	-13.3	-3.1	-0.7	-8.6	5.3	16.7	.	.	.
O=C(N/N=C/c1ccncc1)C12CC3CC(CC(C3)C1)C2	-9.5	-0.3	-7.0	-31.5	1.1	57.6*	20.8	6.0	-18.4
COc1ccc(NC(=O)NCCCN2CCN(c3ccc(F)cc3)CC2)cc1OC	-0.9	.	4.5	.	.	.	.	.	.
COc1ccc([C@H]2OC(=O)C[C@H]2C(=O)N2CCCCC2)cc1OC	-15.0	.	7.7	.	.	.	.	.	.
CN(c1ccccc1)S(=O)(=O)c1ccc(Cl)nc1	-54.9	5.0	14.6	7.7	17.7	3.5	.	.	.
COc1ccc2c(c1)c(C(=O)CN1CCN(c3ccccc3)CC1)c(C)n2C	.	.	.	.	.	8.9	.	.	.
Cc1nc2ccc(S(=O)(=O)NCC(=O)NCc3ccccc3Cl)cc2s1	5.5	.	19.2	.	.	.	.	.	.
CN(C)c1ccc(C=C2C=Cc3ccccc32)cc1	-35.2	-123.3	-56.2	-103.5	-76.2	-80.6	.	.	.
O=C(Cn1nc(C(=O)O)c2ccccc2c1=O)Nc1ccccc1C(F)(F)F	9.6	11.2	4.9	-2.1	-5.3	78.5*	11.8	7.3	-20.4

From PubChem
